Records with an inconclusive call do not appear. Active and inactive are the calls of the source. Unless noted, calls follow the shape of the dose curve; as a rule, active = well fitted curve in either direction with a large enough effect (not every such curve was filed as active); inconclusive = small, poorly fitted or top-dose-only effect, or another doubt; inactive = flat fitted curve, though single readings scatter.

The record followed here is PubChem BioAssay (NCATS).

Test [1] has as its target Lysosomal acid glucosylceramidase (Homo sapiens) (UniProt P04062). Kind of test: Glucocerebrosidase-p2 (AID 348; in the data active = potency below about 10 µM; also: potency is read from the fitted curve at half-maximal effect). The conditions noted are these: purified GBA, blue fluorogenic substrate, 40 min. An outline of the steps: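 Normal human glucocerebrosidase (0.2 nM) with blue fluorogenic substrate (80 uM final) in citrate/phosphate pH 5.9 with 10mM sodium taurocholate, 0.01% tween-20; 40 min RT, NaOH/glycine stop; fluorescence Ex 365/Em 440; AC50 from a titration from 0.6 nM upwards.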

Test [2] in a line: AP1 Signaling Pathway (AID 357). Also: % is scaled to controls: 0 for no effect and ±100 for the full control effect. The conditions noted are these: ME-180 AP-1-bla reporter, EGF-induced, beta-lactamase ratio, 5 h; at 7.69 µM (top of the series) unless noted. An outline of the steps: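 Cells are seeded overnight, exposed to compound titrations and an EC50 level of EGF for 5 hours at 37 °C, then loaded with CCF4 dye for 2.5 hours. Beta-lactamase activity under the AP-1 element is read as a blue/green ratio.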

Test [3] deals with Cytochrome P450 1A2 (Homo sapiens) (UniProt P05177). The experiment in a line: p450-cyp1a2 (AID 410; calls by dose curve; also: potency is read from the fitted curve at half-maximal effect). The conditions noted are these: recombinant CYP1A2, luciferin-ME demethylation, luminescence; series mostly up to 57 µM. Put shortly:
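20nM CYP1A2, 100uM Luciferin-ME (=Km), 100mM KPO4; cpd 10 min RT; +NADPH regen, 60 min RT; stop/detect 20 min; luminescence. Normalized to furafylline 57 uM = full inhibition.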

In test [4] the target is Glucocorticoid receptor (Homo sapiens) (UniProt P04150). The experiment in a line: GR-GFP Redistribution (AID 450;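 active = compounds whose dose series gives a full or clear partial fitted curve of increased nuclear translocation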; also: potency is read from the fitted curve at half-maximal effect). The conditions noted are these: U2OS GR-GFP nuclear translocation, laser cytometry, 2 h.
Test [5] shares this target. The experiment in a line: GR-EFC Redistribution (AID 451; calls by dose curve; also: potency is read from the fitted curve at half-maximal effect). The conditions noted are these: CHO-K1 GR-EFC translocation, beta-gal luminescence, 2 h. Put shortly:
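CHO-K1 cells stably expressing nuclear-localized β-gal enzyme acceptor and GR fused C-terminally to the enzyme donor fragment; ligand-driven nuclear translocation restores β-gal by complementation. Compounds titrated up to 46 uM final, 2 h at 37 °C; luminescence read.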

Test [6] addresses Mitogen-activated protein kinase 10 (Mus musculus) (UniProt Q61831). The experiment in a line: JNK3 AlphaScreen Assay (AID 530).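 Also: kinase came from lysate of stimulated human HepG2 cells; signal reports phosphorylation of biotinylated GST-cJun 1-79 at Ser73 with 10 µM ATP; % is scaled to controls: 0 for no effect and ±100 for the full control effect.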 As to conditions: JNK3 lysate, c-Jun phosphorylation; series mostly up to 57.1 µM. An outline of the steps:
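Biotinylated GST-cJun(1-79) served as substrate for JNK3 in HepG2 lysates stimulated with IL-1beta and TNF-alpha. ATP was 10 uM final, pH 7.6. Ser73 phosphorylation was quantified by AlphaScreen (680 nm excitation).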
A general note: Bead proximity is the source of the signal in Alpha formats.

In test [7] the target is Cytochrome P450 3A4 (Homo sapiens) (UniProt P08684). The experiment in a line: qHTS Assay for Activators of Cytochrome P450 3A4 (AID 885; active = well fitted curve in the direction sought with a large enough effect; an effect the other way counts as inactive or inconclusive; also: nearly all actives have a fitted effect of over 65% in size). The conditions noted are these: recombinant CYP3A4, Luciferin-PPXE luminescence, 60 min; series mostly up to 57.1 µM. Put shortly:
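Activators are scored by enhanced luminescence from CYP3A4 conversion of luciferin-PPXE (25uM, equal to KM) to luciferin, after 60 min at RT with an NADPH-regenerating system.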

In test [8] the target is Cytochrome P450 2C19 (Homo sapiens) (UniProt P33261). The experiment in a line: qHTS Assay for Inhibitors and Substrates of Cytochrome P450 2C19 (AID 899; active = well fitted curve in the direction sought with a large enough effect; an effect the other way counts as inactive or inconclusive; also: potency is read from the fitted curve at half-maximal effect; nearly all actives have a fitted effect of over 60% in size). The conditions noted are these: recombinant CYP2C19, luciferin-H EGE luminescence; series mostly up to 57.1 µM. Put shortly:
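Human CYP2C19 (5nM) with Luciferin-H EGE at 10uM (its KM) in 50mM KPO4 was preincubated with compound for 10 min at 37C. NADPH regeneration started a 60 min 37C reaction. Luciferin was read by luminescence, normalized to 57uM ketoconazole.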
For orientation: qHTS replaces the single test concentration by a dilution series.

Test [9] can be described thus: Confirmation and Secondary Assay for Modulators of Hemoglobin Beta Chain Splicing at IVS2 654 locus (AID 910; active = well fitted curve in the direction sought with a large enough effect; an effect the other way counts as inactive or inconclusive;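 also: per-well total GFP intensity by laser scanning cytometry after 2-day treatment; % of control where 0% means no effect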). The conditions noted are these: HeLa EGFP-654 splicing reporter, GFP fluorescence, 48 h; series mostly up to 38.3 µM. Put shortly:
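HeLa cells stably carrying EGFP interrupted by mutant beta-globin IVS2-654 intron (CMV-driven) were treated with compound for 2 days at 37C; corrected splicing was scored as total peak GFP intensity per well (488 nm excitation, 500-520 nm emission).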

Test [10] is described as follows: qHTS Assay for Identification of Small Molecule Agonists for Hypoxia Response Element Signaling Pathway (AID 914; active = well fitted activation curve with a large enough effect in the signal ratio, with a control signal flat, not every such curve was filed as active; the % refers to the signal ratio; also: potency is read from the fitted curve at half-maximal effect; as to activation: % of control where 0% means no effect). The conditions noted are these: ME-180 HRE-bla reporter, beta-lactamase ratio, CoCl2, 17 h; activation: stronger effect = higher value. An outline of the steps: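 ME-180 cells carrying an HRE-driven beta-lactamase reporter were treated with compounds in a titration series plus an EC50 level of CoCl2 for 17 h at 37 degrees Celsius; CCF4 readout as the 460nm/530nm ratio gave AC50 values.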

Test [11] can be described thus: qHTS Assay for Lipid Storage Modulators (AID 1519; calls by dose curve). As to conditions: Drosophila S3 cells, BODIPY lipid droplet/cell ratio, laser cytometry, cells loaded with oleic acid; for activity change, negative = inhibition: at 57.5 µM (top of the series). Put shortly:
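Cells seeded at 5,000 per well were treated with compounds over a concentration series and loaded with oleic acid (400 uM, as added). Lipid droplet fluorescence (488 nm excitation, 500-530 nm channel) was read by laser-scanning cytometry and normalized to 20 uM Triacsin C.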

The nature of test [12]: Primary qHTS for small molecule stabilizers of the endoplasmic reticulum resident proteome: Secreted ER Calcium Modulated Protein (SERCaMP) assay (AID 1508630; active = well fitted curve in the direction sought with a large enough effect; an effect the other way counts as inactive or inconclusive; also: % is scaled to controls: 0 for no effect and ±100 for the full control effect). As to conditions: SH-SY5Y GLuc-SERCaMP (Gaussia luciferase released on ER calcium loss) secretion, thapsigargin, luminescence; series mostly up to 38.4 µM. Put shortly: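 The SH-SY5Y reporter protocol was run at 3 concentrations up to 38.3 uM (primary) or 11 concentrations (follow-up): 16 h compound, 100 nM thapsigargin for 4 h, then extracellular luciferase luminescence.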

The nature of test [13]: NFAT Signaling Pathway (AID 444).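 Also: carbachol stimulus at about its EC50 of 1 µM final; % is scaled to controls: 0 for no effect and ±100 for the full control effect.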 As to conditions: Jurkat NFAT-bla M1, carbachol, beta-lactamase ratio, 5 h; at 7.69 µM (top of the series) unless noted. Put shortly: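 Jurkat cells carrying an NFAT-driven β-lactamase reporter and co-transfected muscarinic M1 receptor were treated with compound plus carbachol (1 uM final, an EC50 level) for 5 h at 37 °C. CCF4 loading followed for 1 h at RT; 460/530 nm ratio gave %activity.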

Test [14] in a line: Stat Signaling Pathway (AID 446). As to conditions: ME-180 (cervical carcinoma) SIE beta-lactamase reporter, IL-6 stimulated, 5 h; at 7.69 µM (top of the series) unless noted. Put shortly:
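Emission at 460 and 530 nm (excitation 405 nm) reports SIE-controlled beta-lactamase in ME-180 cells. Cells received compound with 40 pM IL-6 for 5 hrs at 37 C; data scaled between 300 pM IL-6 and 125 nM JAK-inhibitor controls.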

Test [15] concerns the target 3',5'-cyclic-AMP phosphodiesterase 4B (Homo sapiens) (UniProt Q07343). Kind of test: qHTS Assay for Inhibitors of PDE-IV (AID 607; active = well fitted activation curve with a large enough effect in the main read-out, with a control signal flat, not every such curve was filed as active; also: % of control where 0% means no effect). The conditions noted are these: HEK293 ACTOne CNG channel cells, membrane potential fluorescence; series mostly up to 22.9 µM. An outline of the steps: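 The readout is membrane depolarisation from a cAMP-sensing CNG channel, detected with a potential dye at ex 535/em 590. Cells were HEK293-derived (endogenous PDE-IV) at 1000 cells/well, titrated up to 22.9 uM final.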

Test [16] is described as follows: Confirmation and Secondary Assay for Modulators of Hemoglobin Beta Chain Splicing at IVS2 705 locus (AID 930; active = well fitted curve in the direction sought with a large enough effect; an effect the other way counts as inactive or inconclusive; also: % of control where 0% means no effect). The conditions noted are these: HeLa EGFP-705 splicing reporter, GFP fluorescence, 48 h; series mostly up to 38.3 µM. Put shortly: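 HeLa cells stably carrying EGFP interrupted by mutant beta-globin IVS2-705 intron (CMV-driven) were seeded at 500 cells/well, treated next day with compound for 2 days at 37C; corrected splicing restores EGFP, read as total peak GFP intensity per well.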

In test [17] the target is Ubiquitin carboxyl-terminal hydrolase 1 (Homo sapiens) (UniProt O94782). The experiment in a line: Inhibitors of USP1/UAF1: Pilot qHTS (AID 504865; active = well fitted curve in the direction sought with a large enough effect; an effect the other way counts as inactive or inconclusive;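 also: rhodamine fluorescence freed from ubiquitin-rhodamine substrate followed over time; top concentration of the series differs between compounds; % is scaled to controls: 0 for no effect and ±100 for the full control effect; nearly all actives have a fitted effect of over 35% in size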). The conditions noted are these: purified USP1/UAF1, Ub-rhodamine cleavage fluorescence; series mostly up to 54.9 µM. Put shortly:
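In 50mM HEPES pH 7.8 containing 0.5mM EDTA, 1mM TCEP, 0.1 mg/ml BSA and 0.01% Tween-20, 1nM USP1/UAF1 is exposed to compound for 15 min, then Ub-Rho (150nM final) is added and fluorescence is read over time.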

Where [18] appears, read: measured here: cell count channel max response.
Where [19] appears, read: measured here: lipid channel max response.

Sequence of Glucocorticoid receptor (Homo sapiens) (P04150 whole entry, looked up): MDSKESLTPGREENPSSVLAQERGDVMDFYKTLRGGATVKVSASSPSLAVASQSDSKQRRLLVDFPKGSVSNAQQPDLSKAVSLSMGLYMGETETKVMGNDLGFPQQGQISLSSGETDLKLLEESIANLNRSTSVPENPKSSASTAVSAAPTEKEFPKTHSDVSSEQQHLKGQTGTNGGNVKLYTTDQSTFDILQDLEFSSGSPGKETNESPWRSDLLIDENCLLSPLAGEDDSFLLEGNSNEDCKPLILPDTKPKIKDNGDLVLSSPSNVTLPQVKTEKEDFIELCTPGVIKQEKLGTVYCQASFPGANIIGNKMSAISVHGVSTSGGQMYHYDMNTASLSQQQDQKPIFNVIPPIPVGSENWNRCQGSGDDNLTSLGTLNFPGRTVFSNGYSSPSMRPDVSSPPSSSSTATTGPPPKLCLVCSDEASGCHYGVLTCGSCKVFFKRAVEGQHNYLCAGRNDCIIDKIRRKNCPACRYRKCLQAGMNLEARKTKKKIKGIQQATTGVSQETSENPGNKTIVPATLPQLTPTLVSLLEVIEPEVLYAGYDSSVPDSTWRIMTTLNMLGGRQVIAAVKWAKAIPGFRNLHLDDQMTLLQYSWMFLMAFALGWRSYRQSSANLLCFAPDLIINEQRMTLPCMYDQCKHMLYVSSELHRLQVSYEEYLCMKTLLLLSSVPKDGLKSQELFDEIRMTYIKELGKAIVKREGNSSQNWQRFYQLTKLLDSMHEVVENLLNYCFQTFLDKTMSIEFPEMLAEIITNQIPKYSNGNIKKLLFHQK
Sequence of 3',5'-cyclic-AMP phosphodiesterase 4B (Homo sapiens) (Q07343 whole entry, looked up): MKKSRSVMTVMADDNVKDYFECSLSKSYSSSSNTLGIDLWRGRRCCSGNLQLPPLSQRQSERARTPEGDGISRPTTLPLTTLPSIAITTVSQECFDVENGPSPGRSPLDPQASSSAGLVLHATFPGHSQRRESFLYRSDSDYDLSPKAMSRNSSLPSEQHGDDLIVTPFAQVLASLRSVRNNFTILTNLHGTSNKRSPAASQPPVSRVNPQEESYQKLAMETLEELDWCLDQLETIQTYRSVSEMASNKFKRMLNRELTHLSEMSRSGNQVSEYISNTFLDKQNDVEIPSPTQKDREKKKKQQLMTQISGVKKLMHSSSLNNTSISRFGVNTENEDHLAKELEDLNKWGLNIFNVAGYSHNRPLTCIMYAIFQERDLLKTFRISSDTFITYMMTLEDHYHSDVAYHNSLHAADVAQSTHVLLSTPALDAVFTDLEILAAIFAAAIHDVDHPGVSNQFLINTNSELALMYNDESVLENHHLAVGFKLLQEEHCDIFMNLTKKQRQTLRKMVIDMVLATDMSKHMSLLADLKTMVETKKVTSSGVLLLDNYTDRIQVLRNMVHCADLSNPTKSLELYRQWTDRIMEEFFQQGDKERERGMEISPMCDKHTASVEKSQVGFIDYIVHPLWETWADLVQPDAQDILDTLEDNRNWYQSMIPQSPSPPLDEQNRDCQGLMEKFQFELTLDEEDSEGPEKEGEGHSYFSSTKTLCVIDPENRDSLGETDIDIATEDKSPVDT
Sequence of Lysosomal acid glucosylceramidase (Homo sapiens) (P04062 whole entry, looked up): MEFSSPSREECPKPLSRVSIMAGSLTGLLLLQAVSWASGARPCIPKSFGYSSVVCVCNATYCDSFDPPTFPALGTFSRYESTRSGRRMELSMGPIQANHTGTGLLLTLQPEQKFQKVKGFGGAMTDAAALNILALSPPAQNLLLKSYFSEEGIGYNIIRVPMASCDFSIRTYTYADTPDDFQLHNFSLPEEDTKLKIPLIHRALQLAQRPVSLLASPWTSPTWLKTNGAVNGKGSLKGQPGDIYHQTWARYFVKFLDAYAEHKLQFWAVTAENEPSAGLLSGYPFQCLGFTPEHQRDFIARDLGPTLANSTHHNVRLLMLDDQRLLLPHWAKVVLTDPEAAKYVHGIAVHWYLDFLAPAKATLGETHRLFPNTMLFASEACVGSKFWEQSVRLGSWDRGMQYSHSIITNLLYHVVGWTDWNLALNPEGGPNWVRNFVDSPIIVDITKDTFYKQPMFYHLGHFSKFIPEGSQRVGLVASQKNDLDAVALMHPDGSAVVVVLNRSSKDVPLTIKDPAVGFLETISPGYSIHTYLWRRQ
Sequence of Cytochrome P450 3A4 (Homo sapiens) (P08684 whole entry, looked up): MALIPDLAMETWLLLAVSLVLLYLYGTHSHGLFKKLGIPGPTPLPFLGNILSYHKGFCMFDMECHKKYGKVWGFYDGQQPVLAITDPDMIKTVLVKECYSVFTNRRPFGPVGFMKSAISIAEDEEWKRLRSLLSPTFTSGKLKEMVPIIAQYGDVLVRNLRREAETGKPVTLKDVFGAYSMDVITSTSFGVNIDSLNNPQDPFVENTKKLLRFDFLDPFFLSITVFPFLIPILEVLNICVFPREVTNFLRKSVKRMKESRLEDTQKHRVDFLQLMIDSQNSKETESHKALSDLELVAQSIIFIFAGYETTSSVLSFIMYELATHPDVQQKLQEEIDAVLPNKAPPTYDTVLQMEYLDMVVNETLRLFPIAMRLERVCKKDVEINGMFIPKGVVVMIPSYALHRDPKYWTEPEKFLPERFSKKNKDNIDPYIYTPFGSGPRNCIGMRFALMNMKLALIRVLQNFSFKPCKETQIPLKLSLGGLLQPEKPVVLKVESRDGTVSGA
Sequence of Cytochrome P450 1A2 (Homo sapiens) (P05177 whole entry, looked up): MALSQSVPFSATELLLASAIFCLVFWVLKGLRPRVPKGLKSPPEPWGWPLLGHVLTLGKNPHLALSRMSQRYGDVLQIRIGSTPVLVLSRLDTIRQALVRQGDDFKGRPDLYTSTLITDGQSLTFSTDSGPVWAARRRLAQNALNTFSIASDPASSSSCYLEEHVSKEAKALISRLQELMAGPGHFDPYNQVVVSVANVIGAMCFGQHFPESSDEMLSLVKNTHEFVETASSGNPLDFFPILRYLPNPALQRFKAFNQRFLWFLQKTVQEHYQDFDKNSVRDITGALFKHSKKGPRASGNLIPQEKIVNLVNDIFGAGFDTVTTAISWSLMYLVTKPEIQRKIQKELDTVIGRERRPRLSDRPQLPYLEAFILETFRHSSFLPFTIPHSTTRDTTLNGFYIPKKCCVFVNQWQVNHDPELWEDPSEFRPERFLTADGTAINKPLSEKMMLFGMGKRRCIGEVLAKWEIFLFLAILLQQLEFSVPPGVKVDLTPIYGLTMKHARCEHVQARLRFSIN
Sequence of Ubiquitin carboxyl-terminal hydrolase 1 (Homo sapiens) (O94782 whole entry, looked up): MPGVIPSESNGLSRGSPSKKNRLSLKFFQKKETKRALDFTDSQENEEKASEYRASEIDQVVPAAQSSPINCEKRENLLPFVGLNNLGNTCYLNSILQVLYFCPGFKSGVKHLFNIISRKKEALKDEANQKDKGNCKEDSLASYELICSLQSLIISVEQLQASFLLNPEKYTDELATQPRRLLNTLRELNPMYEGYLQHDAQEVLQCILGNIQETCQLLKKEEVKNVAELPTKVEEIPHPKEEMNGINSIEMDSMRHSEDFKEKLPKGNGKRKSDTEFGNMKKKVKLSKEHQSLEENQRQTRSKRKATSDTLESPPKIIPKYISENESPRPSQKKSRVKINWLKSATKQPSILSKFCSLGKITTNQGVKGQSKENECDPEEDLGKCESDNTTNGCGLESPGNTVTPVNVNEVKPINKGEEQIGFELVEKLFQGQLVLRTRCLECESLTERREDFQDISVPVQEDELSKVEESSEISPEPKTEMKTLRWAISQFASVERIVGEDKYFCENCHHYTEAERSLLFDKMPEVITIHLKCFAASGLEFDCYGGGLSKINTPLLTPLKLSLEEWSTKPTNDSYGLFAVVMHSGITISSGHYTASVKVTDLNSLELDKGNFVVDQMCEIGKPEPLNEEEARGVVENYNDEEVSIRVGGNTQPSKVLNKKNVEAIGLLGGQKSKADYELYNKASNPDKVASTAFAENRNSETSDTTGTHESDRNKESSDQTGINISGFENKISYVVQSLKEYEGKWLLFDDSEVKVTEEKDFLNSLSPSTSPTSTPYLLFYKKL
Sequence of Cytochrome P450 2C19 (Homo sapiens) (P33261 whole entry, looked up): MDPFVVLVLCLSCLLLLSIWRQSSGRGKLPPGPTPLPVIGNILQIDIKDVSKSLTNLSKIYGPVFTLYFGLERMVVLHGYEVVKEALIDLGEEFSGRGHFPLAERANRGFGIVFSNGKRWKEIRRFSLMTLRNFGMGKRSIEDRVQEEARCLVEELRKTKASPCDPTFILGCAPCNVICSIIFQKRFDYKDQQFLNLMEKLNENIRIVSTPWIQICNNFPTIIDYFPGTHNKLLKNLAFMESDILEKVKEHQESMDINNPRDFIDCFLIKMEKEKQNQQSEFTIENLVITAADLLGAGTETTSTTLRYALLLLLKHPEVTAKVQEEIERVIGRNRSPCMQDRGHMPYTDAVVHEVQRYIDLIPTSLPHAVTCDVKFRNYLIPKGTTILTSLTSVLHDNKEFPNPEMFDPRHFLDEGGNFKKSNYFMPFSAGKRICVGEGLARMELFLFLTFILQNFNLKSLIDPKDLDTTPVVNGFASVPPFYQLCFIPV

For `Cc1noc(C)c1-c1ccc2ncnc(NCc3ccccc3)c2c1`, the Potency in test [1] is > 11.4 µM (inactive); in [3], 3.16 µM (active); in test [4] it was > 46 µM (inactive); in test [5], > 46 µM (inactive); in [8], 7.94 µM (active); in test [10] it was 3.16 µM (active). Also, the activity change, negative = inhibition is 21.4% (inactive) in test [2] and -0.127% (inactive) in test [11]. Also, the Potency entry in [6], in test [7] and in test [9] was “inactive” in each case. Further, the max response was -0.875% in test [11] (setting [18]) and -2.04% in test [11] (setting [19]). In addition, the result in test [12] was inactive.
As for `COc1ccccc1CNc1ncncc1-c1ccccc1CN(C)C`, the values for the Potency in test [1], in test [4] and in test [5] were > 11.4 µM (inactive), > 46 µM (inactive) and > 46 µM (inactive), respectively. Also, the figures for the activity change, negative = inhibition in test [2], in [13] and in [11] were -14.2% (inactive), -25.5% (inactive) and 5.27% (inactive), respectively. Moreover, the activity, negative = inhibition in test [14] is 6.72% (inactive). The Potency result in test [6], in test [15], in test [9] and in [17] was “inactive” throughout. In addition, the activation in test [10] is -9.29% (inactive). The compound was called inactive in test [16] and in [12]. The max response is 12.7% in test [11] (setting [18]) and 17.5% in [11] (setting [19]).
As to `COc1ncc2nc(-c3ccccc3)c(=O)n(C[C@H]3CCCO3)c2n1`, the Potency in test [1] is > 11.4 µM (inactive); in test [4], > 9.22 µM (inactive); in test [5], > 46 µM (inactive). Also, the activity change, negative = inhibition in [2] was -19.2% (inactive); in [13], -13.8% (inactive); in test [11], 1.51% (inactive). Further, the activity, negative = inhibition in [14] was 0.632% (inactive). Further, the Potency result in test [6], in [15] and in test [7] was “inactive” each time. Moreover, the max response in test [11] (setting [18]) was 9.98%; in test [11] (setting [19]), 14.7%. Further, in [12], the result was inactive.
Take `Cn1cccc1C(=O)N1CCC2(CCN(Cc3ccncc3)CC2)CC1`: the Potency is > 11.4 µM (inactive) in test [1] and 15.8 µM (active) in test [3]. Moreover, the figures for the activity change, negative = inhibition in test [2] and in test [11] were -3.94% (inactive) and 4.51% (inactive), respectively. The activity, negative = inhibition in [14] is -9.94% (inactive). Also, the Potency entry in test [6], in test [15] and in test [7] was “inactive” throughout. Further, the activation in test [10] is -5.1% (inactive). In addition, the max response in test [11] (setting [18]) was -5.01%; in [11] (setting [19]), 3.28%. Also, the result in test [12] was inactive.
`O=C(c1csnn1)N1CCC2(CC1)CCN(c1cccc(-c3ccccc3)c1)CC2`: the Potency in test [1] was > 11.4 µM (inactive); in test [5], > 46 µM (inactive). In addition, the activity change, negative = inhibition in test [2] is -21.7% (inactive); in [13] it was 22.2% (inactive); in test [11] it was -6.94% (inactive). Further, in [14], the activity, negative = inhibition is -14.3% (inactive). For the same compound, the Potency result in test [6] and in [15] was “inactive” in each case. In addition, the max response in test [11] (setting [18]) was determined as 9.03%; in test [11] (setting [19]), 3.45%. Besides, in test [12], the outcome was inactive.
As for `Cc1ccccc1-c1cc(-n2ccnc2)ncn1`, the Potency in [1] was > 11.4 µM (inactive); in [4] it was > 46 µM (inactive); in test [5] it was > 46 µM (inactive). Besides, the activity change, negative = inhibition in test [2] was -7.76% (inactive); in test [13], -6.87% (inactive); in test [11], 9.66% (inactive). The activity, negative = inhibition in test [14] is 15.7% (inactive). The Potency entry in test [6], in test [15], in test [9] and in [17] was “inactive” in each case. In addition, the outcome in test [16] and in test [12] was inactive. Moreover, the max response in test [11] (setting [18]) was 7.52%; in test [11] (setting [19]), 17.5%.
